CRFBP-R2 agonist: CRF-BP/CRF-R2 complex agonism. activation, % at 13.2 µM. AID 588473. HEK293 CRF-R2/CRF-BP, calcium dye fluorescence (FLIPR); percent of saturating CRF peptide response. 350,000 compounds, 0.46% hits;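 active = activation of at least 50%, plus an integration ratio under a set limit after plate pattern correction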;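 also: plate controls were neutral control wells without compound for no effect and CRF at EC100 for full effect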
ANO1 activ: activators or potentiators of mouse TMEM16A chloride channel | HEK293 TMEM16A/YFP-H148Q/I152L, iodide quench fluorescence; stronger effect = lower value | B-score at 10 µM | 340,000 compounds, 0.3% hits;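 active = fluorescence-ratio B-score plate-corrected deviation score at least 3 library SD below zero, with starting fluorescence score within 5 deviations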;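 also: channel opened by trigger with iodide after compound preincubation; score built on the fluorescence ratio of max minus min over baseline; more negative score means more quench and so TMEM16A activation or potentiation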
NR3A LBD binder: NR3A (human) ligand-binding domain modulation. NR3A LBD differential scanning fluorimetry, Tm shift; 0% = protein alone, 100% = glycine-bound protein. Tm shift relative to glycine control, % at 25 µM. AID 1259313. 340,000 compounds, 2.5% hits;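 active = melting temperature shift of at least 10% of the positive control shift, at one fixed dose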
TMEM16A inh: inhibitors of mouse TMEM16A calcium-activated chloride channel; Q8BHY3; HEK293 TMEM16A/YFP iodide influx fluorescence, ionomycin; normalized B-score (activity score, 25-100; higher = stronger inhibition) at 10 µM; 310,000 compounds, 1.2% hits; AID 588511;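 active = ratio plate-corrected score three or more library SD toward inhibition, starting fluorescence score within five deviations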;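 also: score derived from kinetic fluorescence span divided by baseline fluorescence per well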
CRFBP-R2 block: CRF-BP/CRF-R2 complex antagonism | HEK293 CRF-R2/CRF-BP, CRF-induced calcium fluorescence | inhibition, % at 11.8 µM | 350,000 compounds, 0.59% hits;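 active = inhibition of the ligand-induced calcium signal above about 50% at the single tested concentration, limit read from the data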
MPTP block: permeability transition pore inhibition; isolated mouse mitochondria, Ca2+ swelling absorbance, 30 min; inhibition, % at 10 µM; 360,000 compounds, 1.4% hits; AID 602449;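 active = inhibition of 50% or more, scaled per plate between neutral and stimulator controls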;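 also: 0% = DMSO wells given calcium and 100% = 1 mM EGTA wells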
TMEM16A reconf: re-confirmation of mouse TMEM16A chloride channel inhibitors; shares compounds with TMEM16A inh; HEK293 TMEM16A/YFP-H148Q, iodide quench fluorescence; ionomycin added to raise cell calcium; inhibition, % at 10 µM; 2,300 compounds, 39% hits; AID 652189;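 active = mean duplicate percent inhibition, scaled so buffer wells are 0 and the reference blocker 100, over three buffer SD above buffer mean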
TMEM16A Ca cntr: alters calcium mobilization in TMEM16A HEK293 cells, counter-screen | shares compounds with TMEM16A inh | TMEM16A/YFP HEK293, Fluo4 calcium mobilization | calcium response (% of ionomycin), % at 10 µM | 2,300 compounds, 2% hits | AID 652231;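 active = duplicate-averaged calcium signal over 20% of the ionomycin maximum, relative to buffer baseline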;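 also: each well's signal is peak minus trough fluorescence divided by its pre-addition baseline; 0% = buffer wells and 100% = ionomycin wells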
YFP-HEK293 quench: parental YFP-HEK293 iodide quench counter-screen activity | shares compounds with TMEM16A inh | ionomycin | YFP ratio F(max-min)/F0 at 10 µM | 2,300 tested, under 10 active | AID 652233;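 active = yellow fluorescent protein signal ratio exceeding the buffer control mean by over 5 SD of those controls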;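 also: ratio is mean of duplicate wells from kinetic YFP trace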
ClC-1 inh: selectivity of TMEM16A inhibitors: inhibition of rat ClC-1 chloride channel | CHO ClC-1-YFP, iodide influx fluorescence quench; iodide control reads 0, buffer control 100 | AID 652236 | shares compounds with TMEM16A inh | 2,300 tested, under 10 active | ratio percent, % at 10 µM;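 active = duplicate-mean ratio percent above the mean of iodide-only control wells, which defines zero, plus 5 of their SD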;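 also: higher percent means stronger block of ClC-1 iodide influx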
An asterisk follows results filed as active. Compounds with a hit are over-represented: about 5.1% of the library has one in this group of screens.

`O=S(=O)(NCC(c1ccco1)N1CCc2ccccc2C1)c1ccc(Br)cc1` (configuration not stated) gave CRFBP-R2 agonist 4, ANO1 activ inactive, TMEM16A inh 25*, CRFBP-R2 block -16, MPTP block 2, TMEM16A reconf inactive, TMEM16A Ca cntr inactive, YFP-HEK293 quench -0.82 and ClC-1 inh -5.
O=[N+]([O-])c1cccc(-c2nnc3ccc4ccccc4n23)c1 was read as CRFBP-R2 agonist -1, ANO1 activ inactive, NR3A LBD binder 1, TMEM16A inh inactive, CRFBP-R2 block 11 and MPTP block 0.
`COCCn1c(CN2CCN(c3ccc(OC)cc3)CC2)nc2c1c(=O)n(C)c(=O)n2C` gave CRFBP-R2 agonist -1, ANO1 activ inactive, NR3A LBD binder 1, TMEM16A inh 25*, CRFBP-R2 block 21, MPTP block 6, TMEM16A reconf inactive, TMEM16A Ca cntr inactive, YFP-HEK293 quench -1.2 and ClC-1 inh -3.
For C=CCNC(=O)c1ccc([N+](=O)[O-])c(Cl)c1 the results were CRFBP-R2 agonist -2, ANO1 activ inactive, NR3A LBD binder -1, TMEM16A inh inactive, CRFBP-R2 block 13 and MPTP block 0.
For COc1cccc(C(C(=O)NCc2ccccc2)N2CCN(CCN3CCOCC3)CC2)c1OC (configuration not stated) the results were MPTP block -1.
`COc1ccc(CN2CCNC(=O)C2CC(=O)N2CCCN(C(C)=O)CC2)cc1OC` (configuration not stated) gave CRFBP-R2 agonist 0, ANO1 activ inactive, NR3A LBD binder 1, TMEM16A inh inactive, CRFBP-R2 block 9 and MPTP block -1.
`COc1ccccc1C(=O)N1CCN(C(=O)[C@H]2O[C@@H](n3cnc4c(N)ncnc43)[C@H](O)[C@@H]2O)CC1` gave MPTP block -1.
O=C(NCc1ccc(N2CCCC2=O)cc1)Nc1cccc(Cl)c1 was read as CRFBP-R2 agonist -1, ANO1 activ inactive, NR3A LBD binder -1, TMEM16A inh 25*, CRFBP-R2 block 16, MPTP block 1, TMEM16A reconf inactive, TMEM16A Ca cntr inactive, YFP-HEK293 quench -1.1 and ClC-1 inh -6.
O=C(Nc1cccc(C(=O)NC2CC2)c1)c1ccc(Cl)c(S(=O)(=O)N2CCOCC2)c1 was read as CRFBP-R2 agonist -1, ANO1 activ inactive, NR3A LBD binder 0, CRFBP-R2 block -11 and MPTP block 0.
COCCNC(=O)C1(C)CCCN(C(=O)c2ccccc2C(F)(F)F)C1 (configuration not stated) was read as MPTP block -1.
O=C(CCNc1ccc(F)cc1)c1ccco1 was read as CRFBP-R2 agonist -1, ANO1 activ inactive, NR3A LBD binder 0, TMEM16A inh 100*, CRFBP-R2 block 6, MPTP block -1, TMEM16A reconf inactive, TMEM16A Ca cntr inactive, YFP-HEK293 quench -1 and ClC-1 inh -26.

From PubChem
